Laboratory results as given in the supplement of paper PMC10849652.
Targets with a hit are over-represented here; the source holds about 8,800 in all. About 0.5% of all pairs of compound and target were hits. Unmarked numbers belong to inactive results.

How the values were obtained:
Assay in all cases: log2 fold change, soluble protein after heating vs DMSO (PISA); higher = thermal stabilisation; K562 lysate, 10 uM; active = over 0.2 and 3.5 SD of the protein, either way, in both replicates (recomputed)
[1] = compound: Cc1cn(-c2cc(NC(=O)c3ccc(C)c(Nc4nccc(-c5cccnc5)n4)c3)cc(C(F)(F)F)c2)cn1 [nilotinib]
Procedure, shortened: (§1)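 A 30 min treatment with 10 μM compound was applied to crude K562 extract at 1 mg/mL protein in PBS pH 7.4 with 1 mM MgCl2. Heating for 3 min spanned 48°C-58°C, after which aliquots were pooled, adjusted to 0.5% NP-40 at 4°C and spun at 21,000xg for 90 min. TMTpro 16plex LC-MS/MS of the supernatant, with channel sums equalised, gave values recorded as log-two fold change in thermal stability against solvent controls, from duplicates.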

[2] = compound: Cc1nc(Nc2n[nH]c3c2CN(C(=O)N[C@H](CN(C)C)c2ccccc2)C3(C)C)c2sccc2n1
Procedure, shortened: as §1

[3] = compound: Cc1nc(Nc2ncc(C(=O)Nc3c(C)cccc3Cl)s2)cc(N2CCN(CCO)CC2)n1 [dasatinib]
Procedure, shortened: as §1

[4] = compound: Cc1ncc(-c2ccnc(Nc3ccc(S(C)(=O)=O)cc3)n2)n1C(C)C
Procedure, shortened: as §1

[5] = compound: Cn1cc(-c2ccc3c(c2)CCN3C(=O)Cc2cccc(C(F)(F)F)c2)c2c(N)ncnc21
Procedure, shortened: as §1

[6] = compound: Cn1cc(CNCC2CCN(c3ncc(C(=O)NO)cn3)CC2)c2ccccc21 [quisinostat]
Procedure, shortened: as §1

[7] = compound: Cn1cncc1[C@@](N)(c1ccc(Cl)cc1)c1ccc2c(c1)c(-c1cccc(Cl)c1)cc(=O)n2C [tipifarnib]
Procedure, shortened: as §1

[8] = compound: NC(=O)Nc1cc(-c2cccc(F)c2)sc1C(=O)N[C@H]1CCCNC1
Procedure, shortened: as §1

[9] = compound: NC(=O)c1cnc(N[C@@H]2CCCC[C@@H]2N)nc1Nc1cccc(-n2nccn2)c1
Procedure, shortened: as §1

[10] = compound: NC1(c2ccc(-c3nc4ccn5c(=O)[nH]nc5c4cc3-c3ccccc3)cc2)CCC1
Procedure, shortened: as §1

[11] = compound: NCC(=O)Nc1ccc(-n2nc(C(F)(F)F)cc2-c2ccc3c(ccc4ccccc43)c2)cc1
Procedure, shortened: as §1

[12] = compound: O=C(CCCCCCC(=O)Nc1ccccc1)NO [vorinostat]
Procedure, shortened: as §1

[13] = compound: O=C(O)c1ccc2c(c1)nc(Nc1cccc(Cl)c1)c1ccncc12 [silmitasertib]
Procedure, shortened: as §1

[14] = compound: O=C1NC(=O)C(c2cnc3ccccn23)=C1c1cn2c3c(cc(F)cc13)CN(C(=O)N1CCCCC1)CC2
Procedure, shortened: as §1

[15] = compound: c1cn2cc(-c3ccc4cn[nH]c4c3)nc(Nc3ccc(N4CCOCC4)cc3)c2n1 [entospletinib]
Procedure, shortened: as §1

UniProt Q9BXS6, sequence (Q9BXS6 whole entry, looked up): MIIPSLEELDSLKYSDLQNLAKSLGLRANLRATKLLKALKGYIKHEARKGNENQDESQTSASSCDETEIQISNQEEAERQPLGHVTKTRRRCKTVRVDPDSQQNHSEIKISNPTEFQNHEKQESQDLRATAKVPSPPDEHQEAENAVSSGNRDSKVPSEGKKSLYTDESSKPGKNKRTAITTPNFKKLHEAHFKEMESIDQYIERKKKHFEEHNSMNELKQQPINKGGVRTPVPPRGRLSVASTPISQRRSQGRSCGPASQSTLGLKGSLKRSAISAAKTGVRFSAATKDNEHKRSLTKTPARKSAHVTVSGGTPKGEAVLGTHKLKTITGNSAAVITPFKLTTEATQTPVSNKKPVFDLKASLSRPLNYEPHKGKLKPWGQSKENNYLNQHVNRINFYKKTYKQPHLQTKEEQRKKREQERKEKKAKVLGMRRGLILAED
UniProt Q9H857, sequence (Q9H857 whole entry, looked up): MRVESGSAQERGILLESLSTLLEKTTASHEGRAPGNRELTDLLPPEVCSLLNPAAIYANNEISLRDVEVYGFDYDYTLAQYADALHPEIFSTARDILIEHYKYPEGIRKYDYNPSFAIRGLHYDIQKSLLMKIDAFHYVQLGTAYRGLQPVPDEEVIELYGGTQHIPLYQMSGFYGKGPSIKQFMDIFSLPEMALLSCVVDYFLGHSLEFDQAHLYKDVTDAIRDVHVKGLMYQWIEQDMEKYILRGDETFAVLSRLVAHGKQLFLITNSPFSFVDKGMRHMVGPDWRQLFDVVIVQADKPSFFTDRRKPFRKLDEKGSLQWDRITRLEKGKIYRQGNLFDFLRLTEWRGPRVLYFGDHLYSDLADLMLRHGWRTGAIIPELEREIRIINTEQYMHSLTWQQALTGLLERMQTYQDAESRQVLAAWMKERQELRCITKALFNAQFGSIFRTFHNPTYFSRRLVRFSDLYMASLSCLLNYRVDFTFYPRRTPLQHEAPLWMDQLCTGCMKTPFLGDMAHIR
UniProt Q8N1F7, sequence (Q8N1F7 whole entry, looked up): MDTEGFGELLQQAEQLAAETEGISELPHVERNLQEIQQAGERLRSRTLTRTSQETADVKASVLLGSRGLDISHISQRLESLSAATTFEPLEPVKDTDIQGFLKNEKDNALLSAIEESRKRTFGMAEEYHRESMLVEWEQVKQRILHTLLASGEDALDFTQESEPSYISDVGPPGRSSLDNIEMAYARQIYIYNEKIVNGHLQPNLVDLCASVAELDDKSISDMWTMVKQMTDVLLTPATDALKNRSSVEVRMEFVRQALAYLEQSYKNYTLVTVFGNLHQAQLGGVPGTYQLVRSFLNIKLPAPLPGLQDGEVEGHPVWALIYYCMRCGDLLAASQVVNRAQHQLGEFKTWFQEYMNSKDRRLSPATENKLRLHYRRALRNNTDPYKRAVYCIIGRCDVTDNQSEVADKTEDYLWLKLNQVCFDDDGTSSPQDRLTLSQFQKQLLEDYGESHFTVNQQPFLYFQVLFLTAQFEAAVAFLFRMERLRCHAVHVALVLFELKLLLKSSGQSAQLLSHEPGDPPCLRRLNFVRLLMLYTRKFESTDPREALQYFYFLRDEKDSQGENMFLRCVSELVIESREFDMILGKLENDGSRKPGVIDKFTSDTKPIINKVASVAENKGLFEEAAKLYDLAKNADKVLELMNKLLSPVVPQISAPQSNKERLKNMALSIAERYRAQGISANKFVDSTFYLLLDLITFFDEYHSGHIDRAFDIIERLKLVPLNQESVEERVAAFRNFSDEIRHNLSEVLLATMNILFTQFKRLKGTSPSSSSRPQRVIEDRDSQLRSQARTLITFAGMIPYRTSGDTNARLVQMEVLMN
UniProt Q13153, sequence (Q13153 whole entry, looked up): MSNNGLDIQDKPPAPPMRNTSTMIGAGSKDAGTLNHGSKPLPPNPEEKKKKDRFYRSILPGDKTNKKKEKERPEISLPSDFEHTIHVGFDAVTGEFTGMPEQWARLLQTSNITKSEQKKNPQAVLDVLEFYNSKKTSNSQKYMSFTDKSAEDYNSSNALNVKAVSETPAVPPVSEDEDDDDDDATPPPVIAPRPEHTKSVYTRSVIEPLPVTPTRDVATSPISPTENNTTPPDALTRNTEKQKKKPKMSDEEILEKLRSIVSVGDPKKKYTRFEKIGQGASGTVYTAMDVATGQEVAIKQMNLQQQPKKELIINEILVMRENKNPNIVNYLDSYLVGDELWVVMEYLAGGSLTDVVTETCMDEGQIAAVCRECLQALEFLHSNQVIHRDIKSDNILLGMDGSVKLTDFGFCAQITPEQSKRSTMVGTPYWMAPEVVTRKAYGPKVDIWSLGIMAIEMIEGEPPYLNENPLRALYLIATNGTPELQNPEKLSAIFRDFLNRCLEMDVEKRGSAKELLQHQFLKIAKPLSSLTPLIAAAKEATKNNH
UniProt Q6N063, sequence (Q6N063 whole entry, looked up): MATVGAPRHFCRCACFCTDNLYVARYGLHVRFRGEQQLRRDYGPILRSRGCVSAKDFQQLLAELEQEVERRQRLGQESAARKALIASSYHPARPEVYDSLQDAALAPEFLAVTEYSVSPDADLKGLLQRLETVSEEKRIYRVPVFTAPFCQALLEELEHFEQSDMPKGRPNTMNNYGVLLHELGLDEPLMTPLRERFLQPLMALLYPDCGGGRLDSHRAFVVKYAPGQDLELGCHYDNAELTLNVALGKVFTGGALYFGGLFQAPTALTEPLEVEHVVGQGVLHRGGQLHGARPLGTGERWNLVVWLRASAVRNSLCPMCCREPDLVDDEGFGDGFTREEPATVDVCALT
UniProt Q13423, sequence (Q13423 whole entry, looked up): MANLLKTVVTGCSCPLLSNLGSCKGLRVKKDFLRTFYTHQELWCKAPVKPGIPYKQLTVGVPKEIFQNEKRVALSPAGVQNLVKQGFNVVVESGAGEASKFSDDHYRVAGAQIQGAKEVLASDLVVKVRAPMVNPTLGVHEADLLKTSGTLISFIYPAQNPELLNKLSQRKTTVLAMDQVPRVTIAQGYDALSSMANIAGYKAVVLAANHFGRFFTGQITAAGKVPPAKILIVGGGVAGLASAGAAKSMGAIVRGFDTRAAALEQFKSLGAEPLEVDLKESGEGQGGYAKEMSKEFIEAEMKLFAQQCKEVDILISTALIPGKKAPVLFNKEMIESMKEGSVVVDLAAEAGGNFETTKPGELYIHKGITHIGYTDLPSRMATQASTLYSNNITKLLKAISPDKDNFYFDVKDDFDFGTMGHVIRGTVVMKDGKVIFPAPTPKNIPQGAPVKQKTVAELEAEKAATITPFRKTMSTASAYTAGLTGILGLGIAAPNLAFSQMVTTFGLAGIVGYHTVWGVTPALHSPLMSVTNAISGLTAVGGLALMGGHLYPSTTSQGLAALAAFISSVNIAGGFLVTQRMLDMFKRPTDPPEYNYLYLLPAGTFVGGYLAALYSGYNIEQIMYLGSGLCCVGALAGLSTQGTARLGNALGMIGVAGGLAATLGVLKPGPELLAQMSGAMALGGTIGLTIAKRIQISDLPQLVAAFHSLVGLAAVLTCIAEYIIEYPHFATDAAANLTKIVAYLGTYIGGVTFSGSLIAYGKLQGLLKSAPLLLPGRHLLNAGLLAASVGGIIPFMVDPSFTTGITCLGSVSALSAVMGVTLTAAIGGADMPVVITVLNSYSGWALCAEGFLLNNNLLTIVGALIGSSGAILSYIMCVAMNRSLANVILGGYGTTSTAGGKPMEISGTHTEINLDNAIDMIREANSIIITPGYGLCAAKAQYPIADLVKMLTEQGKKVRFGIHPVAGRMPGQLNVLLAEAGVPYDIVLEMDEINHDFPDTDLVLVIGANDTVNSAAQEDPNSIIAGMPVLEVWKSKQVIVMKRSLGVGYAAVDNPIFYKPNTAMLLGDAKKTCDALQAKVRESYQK
UniProt Q15653, sequence (Q15653 whole entry, looked up): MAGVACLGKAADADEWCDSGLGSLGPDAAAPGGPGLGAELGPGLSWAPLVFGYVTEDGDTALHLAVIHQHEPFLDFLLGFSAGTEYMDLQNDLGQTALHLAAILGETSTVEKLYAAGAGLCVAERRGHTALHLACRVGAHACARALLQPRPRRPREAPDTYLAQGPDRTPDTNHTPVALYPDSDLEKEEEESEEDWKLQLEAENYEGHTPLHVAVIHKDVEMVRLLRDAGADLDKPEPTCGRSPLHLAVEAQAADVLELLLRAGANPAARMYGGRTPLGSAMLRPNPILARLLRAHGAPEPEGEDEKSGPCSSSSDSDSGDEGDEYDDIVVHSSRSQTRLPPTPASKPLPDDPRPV
UniProt Q9HBL8, sequence (Q9HBL8 whole entry, looked up): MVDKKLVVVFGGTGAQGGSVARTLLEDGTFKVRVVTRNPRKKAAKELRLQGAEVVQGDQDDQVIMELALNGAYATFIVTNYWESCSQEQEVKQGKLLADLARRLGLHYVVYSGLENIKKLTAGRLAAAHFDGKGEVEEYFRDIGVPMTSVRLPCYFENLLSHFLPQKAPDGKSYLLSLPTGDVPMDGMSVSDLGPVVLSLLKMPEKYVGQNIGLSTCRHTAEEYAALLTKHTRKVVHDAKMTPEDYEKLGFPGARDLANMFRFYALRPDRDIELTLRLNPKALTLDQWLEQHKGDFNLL
UniProt Q9Y6R0, sequence (Q9Y6R0 whole entry, looked up): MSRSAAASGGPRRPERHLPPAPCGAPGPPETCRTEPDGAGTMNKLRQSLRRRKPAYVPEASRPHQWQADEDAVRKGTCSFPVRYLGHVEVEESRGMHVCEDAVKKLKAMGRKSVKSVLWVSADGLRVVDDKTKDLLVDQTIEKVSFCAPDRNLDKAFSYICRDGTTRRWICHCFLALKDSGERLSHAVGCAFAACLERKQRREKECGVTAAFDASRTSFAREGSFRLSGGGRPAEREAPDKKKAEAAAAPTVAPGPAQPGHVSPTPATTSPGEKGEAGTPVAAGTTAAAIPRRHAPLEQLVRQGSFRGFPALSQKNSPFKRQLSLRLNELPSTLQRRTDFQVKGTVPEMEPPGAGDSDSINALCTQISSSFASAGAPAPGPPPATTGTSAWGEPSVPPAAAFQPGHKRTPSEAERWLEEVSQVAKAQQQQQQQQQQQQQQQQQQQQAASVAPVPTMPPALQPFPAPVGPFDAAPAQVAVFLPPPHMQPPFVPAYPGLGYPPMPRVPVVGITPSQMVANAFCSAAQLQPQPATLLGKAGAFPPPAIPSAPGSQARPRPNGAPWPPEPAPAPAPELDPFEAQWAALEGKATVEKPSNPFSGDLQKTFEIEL

Row | Target | log2 fold change [1] | log2 fold change [2] | log2 fold change [3] | log2 fold change [4] | log2 fold change [5] | log2 fold change [6] | log2 fold change [7] | log2 fold change [8] | log2 fold change [9] | log2 fold change [10] | log2 fold change [11] | log2 fold change [12] | log2 fold change [13] | log2 fold change [14] | log2 fold change [15]
1 | PAK1 (UniProt Q13153) | 0.028 | 0.02 | 0.046 | 0.012 | -0.024 | 0.044 | -0.053 | -0.028 | -0.025 | -0.012 | 0.008 | 0.13 | -0.046 | -0.001 | 0.051
2 | NUMBL (UniProt Q9Y6R0) | 0.038 | -0.013 | -0.041 | -0.12 | 0.219 | 0.04 | -0.06 | -0.415 (active) | -0.055 | -0.046 | 0.04 | -0.237 | 0.201 | 0.021 | 0.102
3 | NMRAL1 (UniProt Q9HBL8) | -0.017 | 0.004 | -0.035 | -0.005 | -0.039 | 0.025 | 0.01 | -0.021 | 0.012 | 0.045 | -0.023 | -0.009 | 0.047 | -0.04 | 0.012
4 | NUP93 (UniProt Q8N1F7) | -0.02 | 0.001 | -0.098 | -0.006 | 0.031 | 0.037 | -0.04 | 0.021 | 0.018 | -0.005 | -0.011 | -0.242 (active) | 0.067 | 0.015 | 0.022
5 | NUDT5 (UniProt Q9UKK9) | 0.021 | 0 | 0.045 | 0.008 | -0.024 | -0.016 | -0.013 | -0.018 | -0.013 | -0.014 | -0.018 | 0.1 | -0.021 | 0.02 | 0.012
6 | MTA2 (UniProt O94776) | 0.001 | 0.017 | -0.019 | -0.011 | 0.046 | -0.062 | -0.007 | 0.03 | -0.002 | 0.001 | 0.034 | -0.352 (active) | 0.02 | 0.006 | 0.021
7 | NNT (UniProt Q13423) | -0.017 | 0.001 | 0.003 | 0.002 | 0.002 | 0.01 | 0.009 | -0.021 | 0.002 | 0.001 | 0.02 | 0.023 | -0.001 | -0.036 | -0.01
8 | NPM3 (UniProt O75607) | -0.039 | -0.012 | 0.065 | 0.049 | 0.024 | -0.024 | -0.027 | 0.019 | 0.03 | -0.029 | -0.049 | -0.012 | 0.021 | -0.019 | -0.037
9 | OGFOD2 (UniProt Q6N063) | -0.002 | 0.005 | 0.006 | 0.063 | 0.048 | 0.031 | 0.026 | 0.049 | -0.017 | 0.049 | 0.023 | -0.075 | 0.038 | 0.022 | -0.001
10 | PAIP2 (UniProt Q9BPZ3) | 0.136 | 0.062 | -0.047 | -0.009 | -0.049 | 0.007 | -0.1 | -0.087 | -0.02 | -0.018 | 0.033 | 0.054 | -0.052 | -0.025 | -0.027
11 | NCOR1 (UniProt O75376) | 0.006 | 0.012 | -0.031 | -0.019 | 0.008 | -0.064 | -0.046 | 0.021 | 0.029 | 0.003 | 0.021 | -0.239 (active) | -0.035 | 0.014 | -0.01
12 | NARF (UniProt Q9UHQ1) | -0.029 | 0.011 | 0.01 | -0.031 | 0.014 | -0.03 | -0.062 | 0.017 | -0.079 | 0.005 | -0.05 | -0.243 (active) | -0.016 | -0.008 | -0.054
13 | NUSAP1 (UniProt Q9BXS6) | -0.001 | 0.004 | 0.045 | -0.009 | -0.047 | 0.038 | -0.016 | -0.024 | 0.002 | -0.055 | 0.01 | 0.101 | -0.036 | -0.003 | -0.001
14 | NEDD8 (UniProt Q15843) | 0.004 | -0.073 | 0.027 | 0.103 | -0.034 | 0.034 | 0.066 | -0.038 | -0.057 | 0.018 | -0.033 | 0.195 | -0.12 | 0.038 | -0.082
15 | NCAPD2 (UniProt Q15021) | 0.006 | 0.01 | -0.037 | -0.001 | 0.031 | -0.064 | -0.019 | 0.044 | 0.003 | -0.009 | -0.01 | -0.332 (active) | 0.01 | -0.005 | -0.001
16 | OPA1 isoform 2 (UniProt O60313) | 0.026 | -0.008 | -0.07 | 0.007 | 0.018 | 0.055 | -0.035 | 0.025 | 0.016 | -0.012 | 0.002 | 0.014 | 0.027 | 0.009 | -0.004
17 | OSBP2 (UniProt Q969R2) | -0.053 | -0.038 | -0.089 | -0.025 | -0.002 | -0.184 | -0.053 | 0.052 | 0.075 | 0.026 | 0.025 | 0.055 | -0.147 | 0.023 | -0.102
18 | NFKBIB (UniProt Q15653) | -0.004 | -0.015 | -0.042 | 0.052 | 0.043 | -0.062 | 0.059 | 0.025 | 0.004 | -0.08 | -0.052 | -0.204 | 0.04 | 0.024 | 0
19 | NPLOC4 isoform 2 (UniProt Q8TAT6) | -0.005 | 0.007 | 0.019 | 0.007 | 0.004 | -0.037 | 0 | -0.006 | 0.018 | -0.023 | 0 | 0.028 | -0.016 | 0.018 | 0.031
20 | NT5DC2 isoform 2 (UniProt Q9H857) | 0.025 | -0.041 | 0.067 | 0.029 | -0.027 | -0.002 | -0.027 | -0.002 | 0.06 | -0.011 | 0.013 | -0.272 (active) | -0.019 | 0 | -0.013
